GPT2 inhibitor: GPT2 alanine aminotransferase inhibition; Potency, µM (doses to about 57.7 µM), hits mostly inhibitors; Recombinant GPT2, coupled pyruvate oxidase/HRP Amplex Red fluorescence; 0.25% of 100,000 active; Q8TD30; further: nearly all actives have a fitted effect of over 60% in size
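Fluorescence of coupled pyruvate oxidase/HRP/Amplex Red system (50uM Amplex, 30 min, dark) reports pyruvate formed by GPT2. Enzyme reaction: 10ng/uL GPT2, 2mM L-alanine, 250uM a-KG, 30 min room temperature, pH 7.5; 50uM AOA control.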
NIH3T3 tox: cytotoxic compounds in NIH 3T3 cells; 4.3% of 94,000 active; AID 1345082; NIH 3T3 viability, CellTiter-Glo ATP luminescence, 48-72 h; Potency, µM (doses to about 96.7 µM), hits mostly inhibitors; further: nearly all actives have a fitted effect of over 55% in size
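Cells were seeded at 400 per well, treated with pin-transferred compound, and kept 48 or 72 hr at 37 °C before CellTiter-Glo addition and luminescence imaging of cellular ATP.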
hNpr1 antagonist: blocks ANP-stimulated signaling of human Npr1 receptor | HEK293 hNpr1 GloSensor cGMP, ANP-stimulated luminescence | Potency, µM (doses to about 46.3 µM), most hits filed as inhibitors | P16066 | 1.6% of 76,000 active; calls by dose curve; further: nearly all actives have a fitted effect of over 60% in size
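Compound pre-incubated 30 min at room temperature on GloSensor-loaded HEK293 cells stably carrying hNpr1 and the pGS-40F cGMP biosensor. Stimulation uses hNppA at 0.1 nM final; luminescence is taken at baseline and 20 min post-agonist.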
HEK cytotox: kills HEK 293 cells; AID 1345083; Potency, µM (series often up to 115 µM), actives largely listed as inhibitors; 6.6% of 94,000 active; HEK 293 viability, ATP luminescence (CellTiter-Glo), 48-72 h; further: nearly all actives have a fitted effect of over 60% in size
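ATP-coupled CellTiter-Glo luminescence served as viability read-out, recorded 10 min after reagent addition at room temperature. HEK 293 cells, 250 cells/well, had been incubated with pintool-transferred compound for 48 or 72 hr at 37 degree Celsius.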
Luciferase inh: blocks purified firefly luciferase enzyme activity. 2.5% of 76,000 active. Potency, µM (highest dose often 115 µM), usual class: inhibitors. purified P. pyralis luciferase, luminescence, biochemical. AID 1347043. P08659; further: nearly all actives have a fitted effect of over 65% in size
Target sequence (P08659 whole entry, looked up): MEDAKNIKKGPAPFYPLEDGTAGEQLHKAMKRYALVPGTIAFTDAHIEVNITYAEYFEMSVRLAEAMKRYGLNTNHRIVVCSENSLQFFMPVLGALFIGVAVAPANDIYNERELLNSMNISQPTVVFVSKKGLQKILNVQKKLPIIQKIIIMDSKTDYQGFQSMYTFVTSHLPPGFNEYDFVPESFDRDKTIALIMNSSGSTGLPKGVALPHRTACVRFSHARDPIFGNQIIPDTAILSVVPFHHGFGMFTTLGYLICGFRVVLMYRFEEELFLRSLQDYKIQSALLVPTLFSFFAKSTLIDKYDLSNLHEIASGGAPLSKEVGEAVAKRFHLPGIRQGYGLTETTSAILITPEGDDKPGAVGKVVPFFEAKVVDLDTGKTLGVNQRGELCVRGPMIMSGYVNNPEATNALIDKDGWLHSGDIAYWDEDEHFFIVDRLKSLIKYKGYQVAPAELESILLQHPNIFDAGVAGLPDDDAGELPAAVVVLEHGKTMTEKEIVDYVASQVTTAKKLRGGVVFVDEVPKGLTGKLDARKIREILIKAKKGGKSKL
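Purified P. pyralis luciferase (10nM final) in 50mM Tris acetate pH 7.5, 10mM Mg acetate, 0.01% Tween-20, 0.05% BSA with 10uM D-luciferin and 10uM ATP. Compounds titrated qHTS. Luminescence imaged on CCD.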
Of the large screens only hits and unclear results are named; the others gave an inactive call. Only some compounds are listed: those with a hit (about 10% of all), similar ones and a draw of the others. Unless noted, the call rests on the fitted dose curve; in most records, active means well fitted curve in the direction sought with a large enough effect; inconclusive means small, poorly fitted or top-dose-only effect, or another doubt; inactive means no such curve, though single readings can be large; an effect the other way counts as inactive or inconclusive.

Cc1cc(Cl)ccc1C(=O)N1Cc2cnn(Cc3ccc(F)cc3)c2C1	NIH3T3 tox inconclusive, hNpr1 antagonist inconclusive, HEK cytotox 45µM
O=C(CNC(=O)c1cccc(-c2ccsc2)c1)NCc1ccc(F)cc1	none (no result: hNpr1 antagonist, Luciferase inh)
Clc1ccc(-c2cnc([C@@H]3COCCN3Cc3ccccc3)[nH]2)s1	NIH3T3 tox 79µM, hNpr1 antagonist inconclusive, HEK cytotox 100µM
CNC(=O)CCn1ncc2cc(OCc3ccccc3-c3cccc(C)c3)ccc21	GPT2 inhibitor inconclusive, NIH3T3 tox 89µM, HEK cytotox 100µM, Luciferase inh 45µM
COc1ccccc1OC1CCN(Cc2cc3n(n2)CCNC3)CC1	none
COc1cccc(CN2CCNc3cnc(-c4ccccc4)cc3C2)c1	NIH3T3 tox inconclusive, HEK cytotox 89µM
COc1ccc2c(c1)CN(Cc1ccccc1)C(=O)CCN2C(C)=O	NIH3T3 tox inconclusive (no result: GPT2 inhibitor, hNpr1 antagonist, Luciferase inh)
Cc1ccc(-n2nc(-c3c(C)nc4scc(CC(=O)Nc5ccc(F)cc5)n4c3=O)cc2C)cc1	NIH3T3 tox inconclusive, HEK cytotox inconclusive
Cc1nn(-c2ccc(C(F)(F)F)cc2)c(C)c1[C@@H]1C=C[C@@H](NC(=O)COc2ccccc2)C1	NIH3T3 tox inconclusive, HEK cytotox inconclusive
Cn1cccc1-c1noc(C2CCN(C(=O)CCc3ccccc3)CC2)n1	NIH3T3 tox inconclusive, HEK cytotox inconclusive (no result: hNpr1 antagonist, Luciferase inh)
COCCCn1c(=O)c(C(=O)NC(C)C)nc2cccnc21	none (no result: hNpr1 antagonist, Luciferase inh)
O=C(N[C@H]1CCN2C(=O)c3ccc(Cl)cc3NC(=O)[C@H]12)c1cccs1	NIH3T3 tox 89µM
COC[C@@H]1CCCN1CCC(=O)Nc1ccc(C(=O)OC)cc1	none
CNC(=O)c1cc(C)nc2onc(C3CCCN3C(=O)N(C)C)c12 (centres undefined)	none (no result: GPT2 inhibitor, hNpr1 antagonist, Luciferase inh)
CCN1c2cc(C(=O)Nc3ccc(C)c(F)c3)ccc2C(=O)N2CCCCCC21 (centres undefined)	NIH3T3 tox 39.8µM, HEK cytotox inconclusive
O=C(NC1CCCCC1)c1cnc2c(c1)N([S+](=O)([O-])c1cccnc1)CCC2	NIH3T3 tox 89.1µM
COc1ncc(-c2cc(C(=O)NCc3cccnc3)c3c(c2)N(C)CCO3)cn1	NIH3T3 tox 45µM
Cc1cccc(-c2noc([C@@H]3Cc4nc[nH]c4CN3Cc3cccc(C#N)c3)n2)c1	NIH3T3 tox inconclusive, HEK cytotox inconclusive
O=C(NCCN1CCOCC1)c1ccc2oc(-c3ccnc(Cl)c3)nc2c1	none (no result: hNpr1 antagonist, Luciferase inh)
O=C(NC1CC1)C1CCCN(c2nccc(Nc3ccccc3F)n2)C1 (centres undefined)	NIH3T3 tox 89µM, HEK cytotox inconclusive (no result: hNpr1 antagonist, Luciferase inh)
CC(C)(C)CC(=O)Nc1ccc([C@@H](O)[C@H]2COCC(=O)N2Cc2ccccc2F)cc1	GPT2 inhibitor inconclusive, HEK cytotox inconclusive
COc1ccccc1-c1cnc(Nc2cccnc2)c2c1CCO2	NIH3T3 tox inconclusive, hNpr1 antagonist inconclusive, HEK cytotox 79µM, Luciferase inh inconclusive
CN(Cc1ccccc1)C(=O)CN1C(=O)COc2ccc(C(=O)COc3ccccc3F)cc21	HEK cytotox 50µM
COc1ccc(-c2cc3nc4c(c(=O)n3[nH]2)CN(C(=O)c2cc(CN3CCOCC3)on2)CC4)cc1	GPT2 inhibitor inconclusive, NIH3T3 tox inconclusive, HEK cytotox inconclusive, Luciferase inh inconclusive
O=C(NCCc1ccccc1)c1ccc2nnc(Cc3ccc(Cl)cc3)n2c1	NIH3T3 tox inconclusive, HEK cytotox inconclusive (no result: hNpr1 antagonist, Luciferase inh)
O=C(NC1CCN(c2cc(-c3ccc(F)cc3)[nH]n2)CC1)c1ccc(OC(F)(F)F)cc1	NIH3T3 tox 28.2µM, HEK cytotox 20µM
CC1(c2ccccc2)N(Cc2ccccc2)C(=O)OC12CCN(C(=O)Cc1cccc(F)c1)CC2 (centres undefined)	NIH3T3 tox 10µM, HEK cytotox inconclusive
COc1ccc(CNC(=O)c2cc3n(n2)CC(c2ccc(Cl)cc2)OC3)cc1OC (centres undefined)	NIH3T3 tox inconclusive, hNpr1 antagonist inconclusive, HEK cytotox inconclusive
COc1cccc(-c2ccc(CN3CCCC3C(=O)NCC3CC3)cc2)c1 (centres undefined)	NIH3T3 tox inconclusive, HEK cytotox 45µM (no result: hNpr1 antagonist, Luciferase inh)
Cc1cccc(C(=O)N2CCC(N3C(=O)C4(CCCCC4)C3c3ccncc3)CC2)c1 (centres undefined)	none
Cc1ccc(-n2nc(C)c([C@@H]3C=C[C@@H](NCc4ccc(F)cc4)C3)c2C)cc1Cl	NIH3T3 tox inconclusive, HEK cytotox 32µM, Luciferase inh 45µM
O=C(c1cc(-c2cccc(C(F)(F)F)c2)c2nncn2n1)N1CCC(N2CCCCC2)CC1	HEK cytotox inconclusive (no result: hNpr1 antagonist, Luciferase inh)
CN(Cc1cccc(C(F)(F)F)c1)CC1CC1	none (no result: hNpr1 antagonist, Luciferase inh)
CN(C)C(=O)NCCNC(=O)c1ccc(-c2cccc(C(F)(F)F)c2)cc1	NIH3T3 tox inconclusive, HEK cytotox 28µM (no result: GPT2 inhibitor, hNpr1 antagonist, Luciferase inh)
CO[C@H]1C[C@@H](O)C12CCN(C(=O)CCc1ccc(-c3cccs3)o1)CC2	NIH3T3 tox inconclusive, hNpr1 antagonist inconclusive, HEK cytotox 25µM
COc1cc(F)ccc1-c1cnc2n[nH]c(-c3ccccc3)c2n1	NIH3T3 tox inconclusive, HEK cytotox inconclusive
CCOc1ccccc1C(=O)N1CCC(Cc2nc(-c3ccc(F)cc3)no2)CC1	NIH3T3 tox inconclusive, hNpr1 antagonist inconclusive, HEK cytotox inconclusive
COc1ccc(C(=O)N[C@@H]2C=C[C@@H](c3c(C)nn(-c4ccc(C)c(Cl)c4)c3C)C2)cc1	NIH3T3 tox inconclusive, hNpr1 antagonist inconclusive, HEK cytotox inconclusive, Luciferase inh 32µM
CC(=O)Nc1cccc(OCc2nnc(C(=O)N3CCC[C@@H]3C(c3ccccc3)c3ccccc3)n2-c2ccccc2)c1	NIH3T3 tox inconclusive, HEK cytotox inconclusive
CC1=C[C@@H](CNC(=O)N2CCOCC2)[C@H](C(C)C)C[C@H]1Cc1nc2ccccc2n1C	NIH3T3 tox 63.1µM, hNpr1 antagonist inconclusive, HEK cytotox 63.1µM
Cc1nn2c(c1-c1ccccc1C(C)C)N(C(=O)COc1ccccc1C(N)=O)CCC2	NIH3T3 tox inconclusive, HEK cytotox 71µM
Cn1ccnc1C(=O)N1CCC(N2C(=O)C3(CCCCC3)C2c2ccccc2)CC1 (centres undefined)	none (no result: hNpr1 antagonist, Luciferase inh)
CN(C/C=C/c1ccccc1)C(=O)c1ccc(C2CCCNC2)cc1 (centres undefined)	NIH3T3 tox inconclusive, HEK cytotox inconclusive
CC(=O)Nc1cccc(-c2cc3c(ccn3CC3CCN(C)CC3)c(N3CCOCC3)n2)c1	NIH3T3 tox inconclusive
CC1=C[C@@H](CNC2CCN(C)CC2)[C@H](C(C)C)C[C@H]1Cc1nc2ccc(F)cc2[nH]1	NIH3T3 tox inconclusive, HEK cytotox 71µM
O=C(NCc1ccccc1)N1CC(Oc2ccc(-c3nc(-c4ccccc4)no3)cc2)C1	hNpr1 antagonist inconclusive, HEK cytotox inconclusive, Luciferase inh 2.5µM
Cc1cc(C(=O)N(C)CC2CCCN(CCc3ccccc3F)C2)n[nH]1 (centres undefined)	GPT2 inhibitor inconclusive
O=C(NC1CCCN(c2cc(-c3ccccc3)[nH]n2)C1)c1ccccc1Cl (centres undefined)	NIH3T3 tox inconclusive, HEK cytotox inconclusive, Luciferase inh inconclusive
O=C(Nc1ccccc1)N1CCn2c(nnc2C2CC2)C1	none (no result: hNpr1 antagonist, Luciferase inh)

From PubChem
